Structures are written as SMILES. Among all 59,000 compounds or so, about 540 (0.92%) were called active. Another 33% or so got no clear call; they are omitted. No stated cut-off is given here; in the data, active means max fluorescein-equivalent concentration above about 10 nM; inconclusive means between about 1.1 nM and that limit; inactive means weaker than that. Shown is part of a subset that was picked to be rich in actives.

Experimental findings from PubChem BioAssay AID593 (National Center for Advancing Translational Sciences (NCATS), 2007) are described below.

A short description of the assay: qHTS Assay for Spectroscopic Profiling in Fluorescein Spectral Region. The settings on record: Compound autofluorescence, 480/540 nm; max fluorescein-equivalent concentration: active compounds read high; outcome: fluorescein-equivalent. Put shortly:
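First, buffer (100 mM Tris, pH 8.0) dispensed; second, compounds and fluorescein standards pinned in; third, 15 min room-temperature incubation; finally, imaging at ex 480 nm/em 540 nm. Fluorescence normalized against the six-point fluorescein curve.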
On to `CCOCCOC(=O)C1=C(C)N(C)C(=O)NC1c1ccccc1F` (configuration not stated), for which the max fluorescein-equivalent concentration entry is “inactive”.
Next, `Nc1nc2c(ncn2[C@H]2CC[C@@H](CO)O2)c(=O)n1C(=O)c1ccccc1`: “inactive”.
In the case of `COc1ccccc1CCn1c(=O)c(-c2cn(C)c3ccccc23)nc2cncnc21` it was “inactive”.
In the case of `CCOC(=O)c1sc(NC(=O)c2cc(S(=O)(=O)N3CCOCC3)ccc2C)nc1C` it was “inactive”; in that of `Cc1csc(NC(=O)CN2CCCCCC2)n1`, “inactive”; in that of `COc1ccccc1N1CCN(c2nc3ccccc3n3nnnc23)CC1`, 12 nM (active).
Regarding `Cc1ccc(S(=O)(=O)C(C#N)c2nc3ccccc3nc2N2CCCC2)cc1C` (configuration not stated), the max fluorescein-equivalent concentration was 14 nM (active).
For `Cc1ccccc1C(=O)Nc1cccc(-c2nnc(SCC(=O)O)n2C)c1`, the max fluorescein-equivalent concentration entry is “inactive”.
Regarding `CC(C)NC(=O)N1CC[C@@]2(CCCN(C(=O)c3cccc(F)c3)C2)C1`, the max fluorescein-equivalent concentration is 780 nM (active).
On to `CC1CN(C2CCN(C(=O)COc3ccccc3)CC2)CC(C)O1` (configuration not stated), for which the max fluorescein-equivalent concentration entry is “inactive”.
Regarding `CN1CCC2(CC1)CCN(S(=O)(=O)c1ccccc1)CC2`, the max fluorescein-equivalent concentration entry is “inactive”.
As to `COc1ccc(OC)c(S(=O)(=O)Nc2ccccc2F)c1`, the max fluorescein-equivalent concentration entry is “inactive”.
Next, `CC1(C)Cc2ccccc2-c2nnc(-c3cccc(O)c3)n21`: “inactive”; `CC1(C)Cc2cccc(OCC(=O)Nc3nccs3)c2O1`: “inactive”; `CC12CCC(C(=O)N(CCC#N)CCC#N)(CC1=O)C2(C)C` (configuration not stated): “inactive”.
Regarding `O=c1[nH]c(=O)c2nc3ccccc3nc2[nH]1`, the max fluorescein-equivalent concentration was 62 nM (active).
As to `CCOC(=O)c1cc2n(c1N)-c1ccccc1C2=O`, the max fluorescein-equivalent concentration is 780 nM (active).
Next, `Cc1ccc2nc(CC(=O)c3ccc4ccccc4c3)c(=O)[nH]c2c1`: “inactive”; `COCCNC(=O)C(C#N)c1nc2ccccc2nc1N1CCN(Cc2ccc3c(c2)OCO3)CC1` (configuration not stated): “inactive”; `O=c1c(-c2cccs2)nc2cnc(Oc3ccccc3)nc2n1-c1ccccc1`: “inactive”.
`Fc1ccccc1CCNc1nnnn1-c1ccccc1`: the max fluorescein-equivalent concentration result is “inactive”.
Regarding `CS(=O)(=O)N1CCC2(CCN(c3ccncc3)CC2)CC1`, the max fluorescein-equivalent concentration entry is “inactive”.
`COc1ccc(-c2cc(C(F)(F)F)nc(SCCC(=O)NCc3ccco3)n2)cc1`: the max fluorescein-equivalent concentration result was “inactive”.
Take `CCOC(=O)c1csc(NC(=O)c2ccc(S(=O)(=O)N3CCCC3)cc2)n1`: the max fluorescein-equivalent concentration entry was “inactive”.
Turning to `CN(C)CCCn1c2ccccc2c2cnccc21`, the max fluorescein-equivalent concentration result is “inactive”.
`CC(=O)c1ccc(N2C(=NC(=O)C(C)C)SC3CS(=O)(=O)CC32)cc1` (configuration not stated): the max fluorescein-equivalent concentration entry is “inactive”.
For the molecule `CCOc1ccc2nc(N3CCCN(C(=O)Nc4ccccc4C)CC3)c(C#N)cc2c1`, the max fluorescein-equivalent concentration was 29 nM (active).
Next, `NCC(=O)[C@@H](O)[C@H](O)[C@H](O)CO`: “inactive”.
In the case of `Cc1ccc2c(c1)C(O)(CC(=O)c1cccnc1)C(=O)N2` (configuration not stated) it was “inactive”.
Next, `COC(=O)c1c(NC(=O)CSc2nc3c(c(=O)n(C)c(=O)n3C)n2C(C)C)sc(C)c1C`: “inactive”.
Turning to `c1ccc(CSCCc2ccncc2)cc1`, the max fluorescein-equivalent concentration entry was “inactive”.
In the case of `O=c1[nH]c(-c2ccccc2)c(-c2ccccc2)[nH]1` it was “inactive”.
For `CCC1=C(C(=O)OC)C(c2cc(OC)ccc2OC)C(C#N)=C(N)O1` (configuration not stated), the max fluorescein-equivalent concentration entry is “inactive”.
In the case of `COc1ccc2oc(=O)c(C(=O)N3CCCc4ccccc43)cc2c1` it was “inactive”.
Turning to `Cn1c(=O)c2[nH]c(NCC3CCCO3)nc2n(-c2ccccc2)c1=O` (configuration not stated), the max fluorescein-equivalent concentration entry is “inactive”.
In the case of `O=C(NCc1ccco1)c1sc2cccc(F)c2c1Cl` it was “inactive”; in that of `O=c1[nH]c(=O)n([C@H]2C[C@H](O)[C@H](CO)O2)cc1Br`, “inactive”.
Turning to `COc1ccc2[nH]c3cc4c(=O)c5cc(OC)ccc5[nH]c4cc3c(=O)c2c1`, the max fluorescein-equivalent concentration entry was “inactive”.
Next, `C=CCNC(=O)C12CC3CC(C1)CC(C(=O)NCC=C)(C3)C2`: “inactive”.
Next, `CCCC(=O)Nc1cc(OCC)c(NC(=O)NC2CCCCC2)cc1OCC`: “inactive”; `CCOC(=O)N1CC=C2C(C#N)=C(N)C(C#N)(C#N)[C@H](c3cccs3)[C@H]2C1`: 12 nM (active).
As to `CC(=O)c1ccc(NC(=O)N[C@@H](Cc2ccccc2)C(=O)O)cc1`, the max fluorescein-equivalent concentration result was “inactive”.
Regarding `O=C(O)c1c(Br)c(Br)c(Br)c(Br)c1C1c2ccc(O)cc2Oc2cc(O)ccc21`, the max fluorescein-equivalent concentration was 320 nM (active).
For `O=C(Nc1ccc(S(=O)(=O)N2CCCCC2)cc1)c1cnccn1`, the max fluorescein-equivalent concentration result was “inactive”.
For the molecule `Oc1c(Br)cc(CN(Cc2cc(Br)c(O)c(Br)c2)C2CCCCC2)cc1Br`, the max fluorescein-equivalent concentration entry is “inactive”.
Next, `O=C(COc1cccc(-n2cnnn2)c1)NCCC1=CCCCC1`: “inactive”.
In the case of `O=C(N1CCOCC1)N1CCOCC1` it was “inactive”; in that of `COc1ccc(OCC(=O)OCC(=O)Nc2ccc(S(=O)(=O)N3CCCCC3)cc2)cc1`, “inactive”.
`O=C(O)[C@@H](S)[C@H](S)C(=O)O`: the max fluorescein-equivalent concentration result was “inactive”.
As for `O=c1[nH]nc(CSCc2ccccc2Cl)[nH]1`, the max fluorescein-equivalent concentration entry was “inactive”.
Next, `Cc1ccc(CC2CC(=O)N(c3ccc4c(c3)OCCO4)C2=O)cc1` (configuration not stated): “inactive”; `COc1ccc2nc(N3CCCC(O)C3)c(C#N)cc2c1` (configuration not stated): 16 nM (active); `COc1ccc(-c2c3c(=O)n(C)c(=O)n(C)c3cn2NC(C)=O)cc1`: “inactive”.
Take `COc1cccc(Cn2c(=O)c(CCc3ccccc3)nc3cnc(N(C)C)nc32)c1`: the max fluorescein-equivalent concentration result was “inactive”.
Take `COc1ncnc2c1N=C1CC(C)(C)CC(N)=C1S2`: the max fluorescein-equivalent concentration is 47 nM (active).
Next, `O=C(c1ccco1)N1CCC2(CC1)CN(c1ncccn1)C2`: “inactive”; `N=c1c2c3c(sc2ncn1N)CCCCC3`: “inactive”.
Next, `N#CC1=C(N)Oc2n[nH]c(CSc3ccccc3)c2C12C(=O)Nc1ccccc12` (configuration not stated): “inactive”; `CCC1CCCCN1C(=O)Nc1cccc(NC(=O)N2CCCCC2CC)c1` (configuration not stated): “inactive”.
Regarding `COc1cc(NS(=O)(=O)c2ccc(NC(C)=O)cc2)cc(OC)c1`, the max fluorescein-equivalent concentration entry was “inactive”.
In the case of `Oc1ccccc1CNCc1ccccc1O`, the max fluorescein-equivalent concentration result was “inactive”.
Next, `O=C(O)CS(=O)c1ccc2c3c(cccc13)C(=O)c1ccccc1-2` (configuration not stated): 14 nM (active).
Next, `CCCCOc1ccccc1/C=c1/sc2nc(-c3oc4ccccc4c3C)nn2c1=O`: “inactive”; `CCNc1ncc2nc(CCc3ccccc3)c(=O)n(-c3ccc(OC)cc3)c2n1`: “inactive”; `CCOC(=O)c1cc2occc2n1CC(=O)NC1CCC(C)CC1` (configuration not stated): “inactive”.
Next, `COc1ccc(OC)c([C@H](O)CNC(=O)CN)c1`: “inactive”; `CN1CCN(CC(=O)C23CC4CC(CC(C4)C2)C3)CC1`: “inactive”.
